pPAFAH FP inh = inhibitors of human plasma PAF acetylhydrolase (pPAFAH); Q13093; recombinant pPAFAH, FP-rhodamine probe fluorescence polarization; inhibition, % at 3.39 µM; hit rate 1.5% among 330,000;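 active = inhibition above the mean inhibition across the screen plus 3 SD, cut at about 25% in these data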;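 note: inhibitors block binding of the rhodamine activity-based probe so polarization drops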
PAFAH2 FP inh = PAFAH2 (human) inhibition | Q99487 | hit rate 0.99% among 340,000 | recombinant PAFAH2, FP-rhodamine activity probe, fluorescence polarization | inhibition, % at 3.39 µM;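 active = inhibition above the mean over all tested compounds plus 3 SD, cut at about 30% in these data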;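 note: inhibitors block probe labeling of enzyme so polarization drops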
PP1 inh = blocks human PP1-alpha phosphatase, a PP5 counter-screen; P62136; purified PP1alpha, OMFP fluorescence; inhibition, % at 6.7 µM; hit rate 0.9% among 320,000;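 active = inhibition above the mean inhibition of all tested compounds plus 3 SD, computed separately for each screening campaign, cut at about 15% in these data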
PP5 primary = inhibitors of human protein phosphatase 5 (PP5). P53041. AID 1987. inhibition, % at 6.7 µM. hit rate 0.18% among 320,000. purified PP5c, OMFP substrate fluorescence;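 active = inhibition above the campaign's mean inhibition across all tested compounds plus 3 SD, cut at about 9.5% in these data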
Target sequence (P53041 whole entry, looked up): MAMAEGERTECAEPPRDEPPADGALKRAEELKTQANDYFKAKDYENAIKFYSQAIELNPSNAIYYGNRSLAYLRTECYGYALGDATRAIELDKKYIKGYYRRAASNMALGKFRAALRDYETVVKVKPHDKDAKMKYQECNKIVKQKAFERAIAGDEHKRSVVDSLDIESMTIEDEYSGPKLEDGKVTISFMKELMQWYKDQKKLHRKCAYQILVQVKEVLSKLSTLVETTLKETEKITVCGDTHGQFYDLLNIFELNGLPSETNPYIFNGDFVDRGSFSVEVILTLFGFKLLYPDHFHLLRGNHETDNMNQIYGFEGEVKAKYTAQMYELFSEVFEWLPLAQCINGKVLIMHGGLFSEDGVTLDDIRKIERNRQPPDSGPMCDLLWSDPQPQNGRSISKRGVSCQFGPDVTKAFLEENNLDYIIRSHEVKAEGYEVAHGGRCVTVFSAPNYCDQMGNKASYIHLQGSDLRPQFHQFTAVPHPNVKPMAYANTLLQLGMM
PAFAH1B2 FP inh = inhibitors of human PAFAH1B2; P68402; recombinant PAFAH1B2, FP-rhodamine activity probe, fluorescence polarization; inhibition, % at 3.39 µM; hit rate 1.2% among 340,000;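 active = inhibition above the mean of all tested compounds plus 3 SD, cut at about 24% in these data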
PAFAH1B3 inh = inhibitors of human PAFAH1B3 | recombinant PAFAH1B3, FP-rhodamine probe, fluorescence polarization | inhibition, % at 3.39 µM | hit rate 0.28% among 340,000 | AID 492972;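 active = inhibition above the screen-wide average of all tested compounds plus 3 SD, cut at about 25% in these data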
PP1 confirm = confirmation of human PP1 phosphatase inhibitors. hit rate 52% among 1,900. shares compounds with PP1 inh. purified PP1alpha, OMFP substrate fluorescence. inhibition, % at 6.7 µM;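 active = mean PP1 inhibition above a set limit taken from the earlier primary screen, cut at about 15% in these data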
PP5 counter = PP5 phosphatase inhibition, counter-screen for PP1 inhibitors; AID 2360; inhibition, % at 6.7 µM; purified PP5c, OMFP fluorescence; hit rate 4% among 1,900; shares compounds with PP1 inh;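 active = mean PP5 inhibition over triplicate wells above about 9.5% taken from the earlier PP1 screen, limit read from the data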
Hits are given with their value; 0 = inactive; - = no result shown. An excerpt weighted towards active compounds, which were near 3.4% of everything screened.

SMILES	pPAFAH FP inh	PAFAH2 FP inh	PP1 inh	PP5 primary	PAFAH1B2 FP inh	PAFAH1B3 inh	PP1 confirm	PP5 counter
CCCCC(=O)NC(c1ccc(N(C)C)cc1)c1ccc2cccnc2c1O (stereo unspecified)	26	0	29	0	0	0	21	0
NS(=O)(=O)c1ccc(CNC(=S)Nc2cc(S(=O)(=O)N3CCOCC3)ccc2Cl)cc1	-	0	-	-	0	0	-	-
CCOC(=O)CSc1nc(N)c(C#N)c(-c2ccc(OCC)cc2)c1C#N	0	0	0	0	0	0	-	-
O=C(CSc1nc2c([nH]c3ccccc32)c(=O)n1-c1cccc(Cl)c1)N1CCOCC1	0	0	21.5	0	0	0	24.8	0
COc1ccc(S(=O)(=O)N2CCOC2CNC(=O)C(=O)NCCc2ccc(S(N)(=O)=O)cc2)cc1 (stereo unspecified)	0	0	0	0	0	0	-	-
COc1ccc(Cl)cc1C(=O)Nc1cccc(-c2ccc3nncn3n2)c1	0	0	50.9	0	0	0	45.4	0
Cc1ccc(C(=O)NNC(=O)CCCCC(=O)NNC(=O)c2ccc(C)cc2)cc1	0	0	0	0	0	0	-	-
COc1ccc(C(=O)Nc2ccc(-c3nnn(CC(=O)NCc4ccco4)n3)cc2)cc1	0	0	20.2	0	0	0	23.7	0
COc1ccc(NS(=O)(=O)c2ccc(/C=C/C(=O)O)cc2)cc1S(=O)(=O)N1CCOCC1	0	0	0	0	0	0	-	-
COc1ccc(C)cc1NC(=O)c1cc2c(s1)CCC2	0	0	18.1	0	0	0	0	0
Cc1ccc2[nH]c(O)c(N=Nc3ccccc3[N+](=O)[O-])c2c1	-	0	-	-	0	0	-	-
Cc1cccc(OCCn2c(NC(=O)c3ccco3)nc3ccccc32)c1	0	0	19.5	0	0	0	0	0
O=C(Cc1ccccc1)N/N=C/c1cc(Br)cc(Br)c1O	0	0	0	0	0	0	-	-
COc1ccccc1C1C(C(=O)c2ccc(C)o2)=C(O)C(=O)N1c1cc(C)on1 (stereo unspecified)	0	0	0	0	0	0	-	-
O=C(O)c1ccc(COc2ccccc2/C=C2/NC(=O)N(c3cccc(Cl)c3)C2=O)cc1	0	0	38	0	0	0	35	0
O=C(COC(=O)/C=C/c1ccccc1F)Nc1nnc(-c2ccccc2)o1	0	0	21	0	0	0	22	0
O=C(O)C1C2CCC(O2)C1C(=O)Nc1ccc(F)c(Cl)c1 (stereo unspecified)	0	0	66	71	0	0	0	19
COc1ccc2[nH]c(=O)c(CN(CCO)S(=O)(=O)c3c(C)ccc4nsnc34)cc2c1	0	0	55	0	0	0	0	0
O=C(CCc1nnc(CCCc2ccccc2)o1)NCCc1ccco1	0	0	0	0	0	0	-	-
COc1ccc(C[C@H]2CN3C(=NC[C@H]3Cc3ccccc3)N2CCNC(=O)c2ccc(C)c(Br)c2)cc1	0	0	19	0	0	0	0	0
Cc1ccc(NC(=O)CN2CCC(C(=O)c3ccc4c(c3)OCCO4)CC2)cc1	0	0	0	0	0	0	-	-
CCN(CC)CCNC(=O)c1ccc(NC(=O)C2CCN(c3ncnc4sc(C)c(C)c34)CC2)cc1	0	0	0	0	0	0	-	-
O=C(Cn1cc[n+](CC(=O)c2ccc(Cl)cc2Cl)c1)c1ccc(Cl)cc1Cl	32.8	-	17.6	0	-	-	0	0
Cc1ccc(S(=O)(=O)Nc2ccc3c(c2)C(=O)NC3=O)cc1[N+](=O)[O-]	0	0	0	0	0	0	-	-
Cc1cc(/C=N/n2cnnc2)c(C)n1-c1ccc(OCc2ccc(F)cc2)cc1	0	0	19	0	0	0	0	0
SMILES	pPAFAH FP inh	PAFAH2 FP inh	PP1 inh	PP5 primary	PAFAH1B2 FP inh	PAFAH1B3 inh	PP1 confirm	PP5 counter
Cc1c(NC(=O)c2cccc(-c3cc4ccccc4oc3=O)c2)cccc1-c1nc2ncccc2o1	0	0	23	0	0	0	31	0
CC(C)N(Cc1ccccc1)C(=O)CN1c2cccc3cccc(c23)S1(=O)=O	0	0	-	-	0	0	-	-
Cc1ccccc1-n1nnnc1SCC(=O)c1c(N)n(C2CC2)c(=O)[nH]c1=O	-	0	-	-	0	0	-	-
COc1ccc(C[C@H]2CN3C(=NC[C@@H]3Cc3ccccc3)N2CCNC(=O)c2ccc(C)c(Br)c2)cc1	0	0	22	0	0	0	0	0
COc1ccc2c(=O)cc(CO)oc2c1	0	0	-	-	0	0	-	-
O=c1cc(-c2ccccc2)nc(SCc2ccc(F)cc2)[nH]1	0	0	0	0	0	0	-	-
Cc1cc(C)cc(OCC(=O)N2CCN(c3ncccn3)CC2)c1	0	0	-	-	0	0	-	-
O=C(/C=C/c1ccco1)Nc1nc(-c2ccccn2)cs1	0	0	32	0	0	0	40	0
C=CCn1cnc2c(nnn2-c2ccc(C)c(C)c2)c1=O	0	0	0	0	0	0	-	-
NC(=O)CC(NC(=O)Cc1cccc2ccccc12)c1ccc(NC2CCCCC2)c([N+](=O)[O-])c1 (stereo unspecified)	0	0	20	0	0	0	24	0
O=C(Cc1c[nH]c2ccccc12)N1CCN(S(=O)(=O)c2ccc(Cl)cc2)CC1	-	0	-	-	0	0	-	-
Cc1cc(/C=N/n2cnnc2)c(C)n1-c1ccc(OCc2ccc(Cl)cc2Cl)cc1	0	0	27	0	0	0	42	0
COc1ccc(NC(=O)Nc2cc(NC(=O)Nc3ccc(OC)cc3)c(C)nc2C)cc1	0	0	18	0	0	0	21	0
COC(=O)C1=C(C(=O)OC)[C@@H]2N(C)c3ccccc3[C@@]23C[C@@H](C(=O)OC)N(C(=O)c2cc(C)oc2C)C3=N1	0	0	0	0	0	0	-	-
O=C(O)c1cc(-c2cccs2)nn1-c1ccccc1	0	0	28	0	0	0	24	0
COc1ccc(-c2cc(C(=O)NNC(=S)NC(=O)c3c(-c4ccccc4)noc3C)[nH]n2)cc1	0	0	18	0	0	0	17	0
O=C(CCCSc1ccccc1)Nc1nc(-c2ccccn2)cs1	0	0	41	0	0	0	39	0
CN1CCN(C(c2ccc(Br)cc2)c2cc(Cl)c3cccnc3c2O)CC1 (stereo unspecified)	0	0	24	0	0	0	0	0
COC(=O)c1ccc(NC(=O)c2ccc3c(c2)NC(=O)C2CCCN32)cc1 (stereo unspecified)	0	-	34	0	-	-	27	0
Cc1cc(O)cc2c1C1CCC3(C)C(O)CCC3C1C=C2 (stereo unspecified)	-	0	-	-	0	0	-	-
CC1(O)C(=O)C=C2C=C(c3ccsc3)OC=C2C1=O (stereo unspecified)	42	-	18	0	-	-	0	0

Source: PubChem BioAssay (The Scripps Research Institute Molecular Screening Center)
